Source: PubChem (several laboratories)
Shown are actives, neighbours in structure and some others; about 2.4% of the full set was active somewhere.
TNF necrop inh = blocks TNF-alpha induced death of Jurkat FADD-/- cells | Jurkat FADD-/- TNF necroptosis rescue, ATP luminescence, 24 h; 0 = TNF only, 100 = no-TNF cells | activation (protection from cell death), % at 10 µM | 220,000 tested, 0.068% active | AID 463075;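 active = activation, meaning protection from cell death, of at least 50% relative to plate controls; inactive = activation below 50%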;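 also: necroptosis triggered by 40 ng/mL TNF-alpha added together with compound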
PERK inh = human PERK inhibition, primary cell-based screen; 220,000 tested, 0.17% active; CHO PERK-DD fusion, SEAP luminescence translation reporter; inhibition, % at 5.6 µM; Q9NZJ5;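 active = inhibition above the mean inhibition of all tested compounds plus 3 SD, set separately per screening campaign, cut at about 2.9% in these data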;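 also: PERK kinase domain activated by AP20187 dimerizer at 100 nM; 0% = DMSO with dimerizer and 100% = rapamycin at 8.4 µM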
L929 necroptosis = L929 zVAD cell death inhibition; L929 zVAD necroptosis rescue, ATP luminescence, 24 h; with zVAD 60 µM; viability rescue, % at 10 µM; 220,000 tested, 0.38% active;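 active = activation, scaled between plate controls, above about 75%, limit read from the data; inactive = activation under that limit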;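 also: 0% = zVAD with DMSO and 100% = DMSO alone without zVAD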
Redox H2O2 prof = compounds producing H2O2 with reducing agent – biochemical, NIH compound library profiling, artefact control for MLSCN library redox annotation, primary screen; 200,000 tested, 0.03% active; DTT-dependent redox cycling H2O2, phenol red/HRP absorbance; 100% = 100 µM peroxide control, 0% = buffer; activation, % at 10 µM; AID 878;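 active = activation of at least 50% relative to the plate's high and low controls in the primary single-dose screen; inactive = activation below 50%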;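 also: compound incubated with DTT at 0.8 mM final as the reducing agent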
WT yeast gro inh = growth inhibition of WT yeast, mitochondrial fusion screen; mitochondrial fusion phenotypic screen, WT strain; inhibition, % at 10 µM; 190,000 tested, 2.1% active; in the data active = inhibition above about 58%; tested in S. cerevisiae
PKD1 inh = blocks activity of human protein kinase D1. Q15139. PKD1 kinase fluorescence polarization assay. AID 797. inhibition, % (concentration not given with the values). 200,000 tested, 0.056% active; in the data active = inhibition above about 50%
Target sequence (Q15139 whole entry, looked up): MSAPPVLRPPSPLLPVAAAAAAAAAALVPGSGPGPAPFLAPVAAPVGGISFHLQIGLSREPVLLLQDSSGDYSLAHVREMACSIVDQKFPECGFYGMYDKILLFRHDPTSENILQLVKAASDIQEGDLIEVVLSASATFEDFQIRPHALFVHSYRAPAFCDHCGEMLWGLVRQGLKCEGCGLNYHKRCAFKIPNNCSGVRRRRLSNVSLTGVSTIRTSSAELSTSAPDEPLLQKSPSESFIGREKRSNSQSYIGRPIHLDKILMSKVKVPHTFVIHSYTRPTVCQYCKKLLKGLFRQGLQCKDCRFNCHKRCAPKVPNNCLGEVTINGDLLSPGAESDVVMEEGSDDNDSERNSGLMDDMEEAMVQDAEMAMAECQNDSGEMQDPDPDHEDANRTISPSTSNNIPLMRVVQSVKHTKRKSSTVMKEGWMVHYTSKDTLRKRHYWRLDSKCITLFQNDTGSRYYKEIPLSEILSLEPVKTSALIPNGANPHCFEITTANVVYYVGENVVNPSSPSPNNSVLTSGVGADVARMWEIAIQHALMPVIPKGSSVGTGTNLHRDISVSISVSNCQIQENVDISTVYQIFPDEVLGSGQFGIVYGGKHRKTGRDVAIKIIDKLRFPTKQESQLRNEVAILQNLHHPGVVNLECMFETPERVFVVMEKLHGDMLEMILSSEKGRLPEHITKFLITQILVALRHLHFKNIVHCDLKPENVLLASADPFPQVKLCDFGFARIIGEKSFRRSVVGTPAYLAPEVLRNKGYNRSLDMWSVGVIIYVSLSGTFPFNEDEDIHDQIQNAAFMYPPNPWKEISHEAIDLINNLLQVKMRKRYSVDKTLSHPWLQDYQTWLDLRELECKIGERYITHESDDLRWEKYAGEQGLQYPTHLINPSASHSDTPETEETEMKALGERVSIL
DTT redox conf = generates H2O2 by DTT-dependent redox cycling, confirmed in dose response | shares compounds with Redox H2O2 prof | phenol red-HRP absorbance | EC50, µM | 60 tested, 40% active | AID 1234;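 active = EC50 under a set limit for hydrogen peroxide production with the reducing agent DTT present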
zVAD necrop conf = confirmed blocker of zVAD induced death in L929 cells | shares compounds with L929 necroptosis | L929 zVAD-induced necroptosis rescue, ATP luminescence, 24 h | activation (protection from necroptosis), % at 10 µM | 760 tested, 16% active | AID 463117;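 active = mean protection from necroptosis of at least 50% over duplicate tests; inactive = mean protection below 50%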;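 also: 0% = cells with zVAD alone and 100% = vehicle cells without zVAD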
* = called active by the depositor; . = no result shown.

SMILES	TNF necrop inh	PERK inh	L929 necroptosis	Redox H2O2 prof	WT yeast gro inh	PKD1 inh	DTT redox conf	others
C=CCN(CC#CCOc1ccccc1OC)CC=C	0	1	-1	0	-4	-4	.
Cc1nc2c(=O)n(C)c(=O)nc-2n(C)n1	-17	-1	-1	293*	10	6	2.8*
C[C@H]1CCC[C@@H](O)CCC/C=C/c2cc(O)cc(O)c2C(=O)O1	13	0	79*	0	8	-26	.	zVAD necrop conf=1
O=C1C(=O)c2ccccc2-c2ccccc21	-27	3	-5	284*	97*	-2	0.71*
C[C@H]1CCC[C@H](O)CCCCCc2cc(O)cc(O)c2C(=O)O1	8	0	0	2	-26	-4	.
CCn1nc(-c2ccccc2)nc2c(=O)n(C)c(=O)nc1-2	-16	0	3	140*	90	6	0.9*
Cc1cccc(NC2=NCCCS2)c1	2	0	1	.	.	.	.
Cn1c(O)c(/C=N/c2ccccn2)c(=O)n(C)c1=O	0	0	0	-1	-3	0	.
Cc1sc2c(c1C)C(c1ccc(C(C)(C)C)cc1)=NCC(=O)N2CC(=O)Nc1nccs1	-10	-1	0	0	-2	-10	.
Cc1cc([N+](=O)[O-])c2ccccc2[n+]1[O-]	-28	-1	81*	.	.	.	.	zVAD necrop conf=67*
